RE007 growth inh: less growth of the S. pombe RE007 Vpr strain; S. pombe RE007 Vpr strain, BacTiter-Glo ATP luminescence, 24 h; Potency, µM (highest dose often 92.2 µM), inactives show at the top dose activity change, negative = less growth, actives largely listed as inhibitors; 360,000 tested, 0.21% active; AID 651644; active = well fitted falling curve with a large enough effect; inconclusive = small, poorly fitted or top-dose-only effect; inactive = no such curve, though single readings can be large or run the other way; also: nearly all actives have a fitted effect of over 50% in size
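Fission yeast strain RE007, carrying one chromosomally integrated HIV-1 vpr copy, was seeded at OD 0.01 in PMG+AL medium with 23 nL pinned compound. After 24 h at 30 °C and 99% humidity, viability was read by BacTiter-Glo luminescence.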
Marburg entry inh: blocks Marburg virus binding to or entry into cells; AID 540276; Potency, µM (highest dose often 37.8 µM), without a hit: at the highest dose activity change, negative = inhibition, hits mostly inhibitors; Marburg virus pseudotyped entry inhibition, cell reporter; 300,000 tested, 1.8% active; calls by dose curve; tested in HEK293 cells
FMDV inh: foot and mouth disease virus antiviral activity | FMDV antiviral cell-based qHTS | Potency, µM (titrated, usually from 57.9 µM), for inactives: at the top dose activity change, negative = inhibition, usual class: inhibitors | 410,000 tested, 1.2% active | AID 1159524; calls by dose curve; tested in HEK293T cells; also: read-out not given here; nearly all actives have a fitted effect of over 45% in size
HCV inh: blocks hepatitis C virus; Huh7.5.1 HCVcc-Cre infection, luciferase reporter, 44 h; Potency, µM (highest dose often 41.8 µM), without a hit: at the top dose activity change, negative = inhibition, most hits filed as inhibitors; 340,000 tested, 3.4% active
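1,000 cells/well; 4 h culture; + compound; + HCVcc-Cre (~0.5 moi); 44 h; luciferase substrate, RT 15 min; read 15 sec.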
Sm TGR block: blocks Schistosoma mansoni thioredoxin glutathione reductase; AID 485364; Q962Y6; purified TGR, DTNB reduction, TNB absorbance 405 nm; Potency, µM (highest dose often 114 µM), without a hit: top-dose activity change, negative = inhibition, actives largely listed as inhibitors; 360,000 tested, 3% active; also: nearly all actives have a fitted effect of over 60% in size
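TGR 20 nM + NADPH 100 uM (dispensed conc.), cpd preinc 15 min RT; start with NADPH (500 uM addition) then DTNB (15 mM addition). Kinetic TNB absorbance, 405 nm filter. Four-parameter Hill fit across titration.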
LASV entry inh: Lassa virus entry inhibition. Lassa virus pseudotype entry inhibition, cell reporter. Potency, µM (series often up to 37.9 µM), for inactives: at the top dose activity change, negative = inhibition, usual class: inhibitors. 300,000 tested, 1.2% active; calls by dose curve; tested in HEK293 cells; also: nearly all actives have a fitted effect of over 50% in size
An asterisk follows results filed as active; [ ] = another dose, or the depositor's remark. Most compounds without a hit are left out; they make up all but 7.2% or so of the library. Unless noted, calls follow the shape of the dose curve; as a rule, active = well fitted curve in the direction sought with a large enough effect; inconclusive = small, poorly fitted or top-dose-only effect, or another doubt; inactive = no such curve, though single readings can be large; an effect the other way counts as inactive or inconclusive. % is scaled to controls: 0 for no effect and ±100 for the full control effect; potency is read from the fitted curve at half-maximal effect.

Screening COc1cccc(NC(=O)c2cccc3c(=O)c4c([nH]c23)CCCC4)c1 returned Marburg entry inh 6%[46.1 µM], FMDV inh -19%, Sm TGR block -10% and LASV entry inh 11%[46.1 µM].
`O=[N+]([O-])c1ccc(/C=N/n2cnc3ccccc32)s1` gave RE007 growth inh 10µM*, Marburg entry inh inconclusive, FMDV inh -7%, HCV inh inconclusive, Sm TGR block -20% and LASV entry inh inconclusive.
CCOc1ccc(C(CC(=O)Nc2ccc(C(=O)OC)cc2)N2Cc3ccccc3C2=O)cc1OC (configuration not stated) was read as FMDV inh -9%, Sm TGR block 1% and LASV entry inh 9%[46.1 µM].
Cc1nnnn1/C(=C\c1ccccc1)C(=O)OCC(=O)NC1CCCCC1 was read as RE007 growth inh 3%, Marburg entry inh 11µM*, FMDV inh 8.9µM*, HCV inh 34%, Sm TGR block -4% and LASV entry inh inconclusive.
`CCn1c2c(c(=O)n3ncc(C(=O)Nc4cc(Cl)ccc4C)c13)CN(Cc1ccc(OC)cc1)CC2` gave FMDV inh inconclusive, Sm TGR block 1% and LASV entry inh 30%[46.1 µM].
CCOc1ccccc1NC(=O)C(Cc1ccccc1)NS(=O)(=O)c1ccc(Br)s1 (configuration not stated) was read as Marburg entry inh inconclusive, FMDV inh 23%, Sm TGR block 3% and LASV entry inh -22%[46.1 µM].
`C/C(=N\NC(=O)c1cc(C2CC2)nc2ccccc12)c1ccc(O)cc1O` gave RE007 growth inh 3%, Marburg entry inh inconclusive, FMDV inh 4%, HCV inh 6.3µM*, Sm TGR block -6% and LASV entry inh inconclusive.
COc1ccc(Nc2nc3c(S(=O)(=O)c4ccccc4)nnn3c3ccc(Cl)cc23)c(OC)c1 was read as Marburg entry inh 16%[46.1 µM], FMDV inh inconclusive and Sm TGR block 12%.
CCNc1ccc(C(=O)OCC)cc1NC(=O)c1cccc(S(=O)(=O)N(C)c2ccccc2)c1 was read as RE007 growth inh 6%, Marburg entry inh inconclusive, FMDV inh inconclusive, HCV inh 8.9µM*, Sm TGR block -4% and LASV entry inh inconclusive.
Screening O=C(N/N=C/c1[nH]c2ccccc2c1Cl)c1cccc(Br)c1 returned RE007 growth inh -8%, Marburg entry inh inconclusive, FMDV inh -16%, HCV inh 7.1µM*, Sm TGR block -5% and LASV entry inh -12%[46.1 µM].
For CCCN1C(=O)/C(=C/c2ccc(C)o2)SC1=Nc1ccc(OC)cc1 the results were RE007 growth inh -3%, Marburg entry inh inconclusive, FMDV inh -20%, HCV inh -22%, Sm TGR block 40µM* and LASV entry inh inconclusive.
For CC(C)n1c(SCC(=O)NCc2ccco2)nnc1C1CC1 the results were RE007 growth inh 0%, Marburg entry inh 17%, FMDV inh -17%, HCV inh -6%, Sm TGR block 18µM* and LASV entry inh 11%.
For Cc1nc2c(c(=O)n1Cc1ccccc1Cl)c1nc3ccccc3nc1n2Cc1ccco1 the results were Marburg entry inh 2%, HCV inh 12% and Sm TGR block 2.8µM*.
For CC(C)Nc1ccc(Nc2ccnc3cc4ccccc4cc23)cc1 the results were RE007 growth inh -16%, Marburg entry inh 5.2µM*, FMDV inh -29%, HCV inh inconclusive, Sm TGR block -14% and LASV entry inh 6.3µM*.
For Oc1ccc(Cl)cc1/C=N/c1nccs1 the results were RE007 growth inh -2%, Marburg entry inh -4%, FMDV inh -14%, HCV inh -9%, Sm TGR block 20µM* and LASV entry inh 0%.
Screening COc1ccc(CNc2nc3ccccc3n2CCN2CCCCC2)cc1 returned RE007 growth inh -25%, Marburg entry inh inconclusive, FMDV inh -6%, HCV inh -20%, Sm TGR block -4% and LASV entry inh -9%[46.1 µM].
For O=C(CSc1ncc2c(n1)-c1ccc(Cl)cc1N(Cc1ccccc1)S2(=O)=O)Nc1ccccc1C(F)(F)F the results were FMDV inh -6%, Sm TGR block 10% and LASV entry inh -27%[46.1 µM].
`Cc1ccc(CN2CCC(C3(c4ccccn4)NC(=O)N(CC4CCCO4)C3=O)CC2)cc1C` (configuration not stated) gave FMDV inh -5%.
For CCCNC(=O)CSc1cn(CC(=O)N2CCCCCC2)c2ccccc12 the results were FMDV inh 1%, Sm TGR block -4% and LASV entry inh inconclusive.
For O=C(C[n+]1cccc2ccccc21)c1ccc([N+](=O)[O-])cc1 the results were RE007 growth inh 2%, Marburg entry inh inconclusive, FMDV inh -17%, HCV inh 11µM*, Sm TGR block 6% and LASV entry inh inconclusive.
For CN1CCCN(C(c2ccccc2)c2ccc(Cl)cc2)CC1 (configuration not stated) the results were RE007 growth inh 7%[18.4 µM], Marburg entry inh inconclusive, FMDV inh -26%, HCV inh 1.3µM*, Sm TGR block -1% and LASV entry inh 13µM*.
Screening CC(C)(C)c1ccc(S(=O)(=O)N2CCN(Cc3noc(CCC(=O)N4CCCCC4)n3)CC2)cc1 returned FMDV inh -27%, Sm TGR block -3% and LASV entry inh 5%[46.1 µM].
`CSc1cccc(NC(=S)N2CCC(N(C)C3CCCCCC3)CC2)c1` gave RE007 growth inh -5%, Marburg entry inh inconclusive, FMDV inh 0%, HCV inh inconclusive, Sm TGR block 50µM* and LASV entry inh -13%.
For CCOC(=O)N/N=C1\C[C@@H](O)[C@@H](O)[C@@H]2[C@@H]3C(=O)N(Cc4ccc5c(c4)OCO5)C(=O)[C@@H]3CC[C@H]12 the results were Marburg entry inh -2%[14.2 µM].
Screening Cc1ncc2c(c1CNC(=O)c1cncs1)CCN(C(=O)c1cccc(-c3cccc(F)c3)c1)C2 returned FMDV inh -4%.
COc1cccc(Nc2nnc(SCC(=O)Nc3sccc3C(N)=O)s2)c1 was read as RE007 growth inh -1%, FMDV inh 16µM* and HCV inh inconclusive.
CC1CCN(C(=O)c2c(NC(=O)c3ccccc3F)sc3c2CCC(C(C)(C)C)C3)CC1 (configuration not stated) was read as Marburg entry inh -1%[46.1 µM], FMDV inh -3%, Sm TGR block 14% and LASV entry inh 3%[46.1 µM].
Screening O=C(CCl)NCc1c(Cl)cccc1-n1cccc1 returned RE007 growth inh 10%, Marburg entry inh inconclusive, FMDV inh 0%, HCV inh inconclusive, Sm TGR block 32µM* and LASV entry inh inconclusive.
O=S(=O)(c1ccccc1)N1CCN(S(=O)(=O)c2ccc(F)cc2)CC1 was read as RE007 growth inh 5%, FMDV inh -10%, HCV inh 10% and Sm TGR block -21%.
For CCc1cc(C(=O)NCC2Cc3cc(-c4ccccc4C(C)=O)ccc3O2)no1 (configuration not stated) the results were FMDV inh -28%.
